Measured values from PubChem BioAssay (NCI).
About 83,000 compounds went through this panel and 20% of them were active in at least one assay; those are over-represented in the sample as a whole.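 Note: values are percent growth. 100 is the growth of untreated cells, values between 100 and 0 indicate rising inhibition; between -100 and 0 indicates cell death.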 Active and inactive are the calls of the source. The calls were made as follows: active = growth percent below 10; inactive = the rest.

These compounds were tested on SW-620 colon (assay: NCI-60 one-dose screen, 48 h (100 = growth as untreated, 0 = no growth, -100 = all killed)). Conditions: 10 µM.

| SMILES | growth |
| --- | --- |
| O=C(COc1cccc(/C=C2\CSc3ccccc3C2=O)c1)c1ccc(Cl)cc1 | -100% (active) |
| O=C(COc1cccc(/C=C2\CSc3ccc(Cl)cc3C2=O)c1)c1ccc(Cl)cc1 | -71.6% (active) |
| O=C(CCl)Nc1ccc(Cc2ccc(NC(=O)CCl)cc2)cc1 | -21.8% (active) |
| O=C1CSC(=S)N1/N=C/c1ccc(Cl)s1 | 108% (inactive) |
| CCc1ccc(C2=NN(c3ccc(S(C)(=O)=O)cc3)C(=O)CC2)cc1 | 12.4% (inactive) |

The compounds below were run on MCF7 breast in the same assay as above. Conditions: 10 µM.

| SMILES | growth |
| --- | --- |
| O=C(N/N=C/c1ccc(Cl)cc1)c1ccccc1Nc1cccc(C(F)(F)F)c1 | 85.2% (inactive) |
| O=C(CSc1nccc(Nc2cccc3ccccc23)n1)c1ccc(Cl)cc1 | 99.5% (inactive) |
| O=C(CSc1nnc(-c2cccnc2SCc2ccccc2)o1)Nc1nc(Cl)cc(Cl)n1 | 92% (inactive) |
| Nc1nc(N)c(N)c(Nc2ccc(CCO)cc2)n1 | 105% (inactive) |
| O=C(CNc1nnc(-c2cccnc2SCc2ccccc2)s1)Nc1nc(Cl)cc(Cl)n1 | 89.1% (inactive) |
| CN(C)c1ccc(/C=N/NC(=O)c2ccccc2Nc2cccc(C(F)(F)F)c2)cc1 | 92.5% (inactive) |
| CN1C(=O)C2(Nc3cc(Cl)ccc3S2)c2cc(Cl)ccc21 (stereo not drawn) | 75.4% (inactive) |
| CC(C)(C)OC(=O)N1CCc2c(sc3ncnc(N/N=C/c4cccc5ccccc45)c23)C1 | 2.21% (active) |
| COc1cc(CNC(=O)C2CSC3(C)c4ccccc4C(=O)N23)cc(OC)c1OC (stereo not drawn) | 93.7% (inactive) |
| c1ccc(CSc2ncccc2-c2nnc(SCCN3CCOCC3)o2)cc1 | 94.9% (inactive) |
| CC[N+](CC)=c1ccc2nc3c(cc(NCc4ccccc4)c4ccccc43)oc-2c1 | -82.2% (active) |
| N#CC1=CC2CN(Cc3ccccc3)C1C1C(=O)N(c3ccccc3)C(=O)C21 (stereo not drawn) | 97.1% (inactive) |
| COc1ccc(-c2nn(-c3cccc(Cl)c3)cc2-c2nc(N)[nH]c(=O)c2C#N)cc1 | 51% (inactive) |
| COc1cc2cc(Oc3ccc(NC(=O)Nc4ccc(Cl)c(C(F)(F)F)c4)cc3)c(C)nc2cc1OC | 2.59% (active) |
| COc1cc2cc(Oc3ccc(NC(=O)Nc4ccc(Cl)c(Cl)c4)cc3)c(C)nc2cc1OC | 13.8% (inactive) |
| COc1cc(-c2nn(-c3cccc(NC(=O)NCCNS(=O)(=O)c4ccc(Cl)cc4)c3)cc2-c2ccncc2)ccc1Cl | 4.85% (active) |
| O=C(N/N=C/c1c(Cl)cccc1Cl)c1ccccc1Nc1cccc(C(F)(F)F)c1 | 94.7% (inactive) |

| SMILES | growth |
| --- | --- |
| CC(=O)Nc1ccc(CC[C@H]2CCC/C=C/[C@@H]3C[C@H](O)C[C@H]3[C@H](O)/C=C/C(=O)O2)cc1 | -14.8% (active) |
| Cc1cc(Cl)ccc1Nc1nc(C(F)(F)F)ccc1C(=O)N/N=C/c1c(Cl)cccc1Cl | 7.7% (active) |
| CCOC(=O)CC(S(=O)(=O)c1ccccc1)S(=O)(=O)c1ccccc1 | 101% (inactive) |
| Cc1cc(Cl)ccc1Nc1nc(C(F)(F)F)ccc1C(=O)N/N=C/c1cccc(O)c1 | 29.9% (inactive) |
| CC(C)=CCC/C(C)=C/CC/C(C)=C/CC/C=C(\C)CC/C=C(\C)CCC(=O)Nc1ccn(C2OC(CO)C(O)C2(F)F)c(=O)n1 (stereo not drawn) | 21.8% (inactive) |
| COc1ccccc1/C=N\N/C(N)=N\N=C\c1ccccc1OC | 11.3% (inactive) |
| Cc1cc(CCNC=O)c(C)c2c1sc1ccccc12 | 100% (inactive) |
| COc1ccc(-c2nc(-c3nc4ccc(C)cc4[nH]3)cc3c2[nH]c2ccccc23)cc1 | 36.1% (inactive) |
| Cc1ccc(/C=C2/C(=O)N(C)c3ccc(S(=O)(=O)Nc4ccc(C(C)(C)C)cc4)cc32)s1 | 72.4% (inactive) |
| c1ccc(/C(=N\Nc2ccc3ccccc3n2)c2ccccn2)cc1 | 12.2% (inactive) |
| NC(N)=N/N=C(\N=Nc1ccccc1)c1ccc(Cl)cc1 | 23.8% (inactive) |
| COc1cc(NC(=O)Nc2cnc(Nc3ccc(N4CCOCC4)cc3)nc2Oc2cccc(OC)c2)cc(OC)c1 | 50.6% (inactive) |
| COc1cc(-c2nn(-c3cccc(NC(=O)CCN4CCN(c5ccccc5)CC4)c3)cc2-c2ccncc2)ccc1Cl | 12.6% (inactive) |
| OCC1OC(n2ccc3c(NO)ncnc32)C(O)C1O (stereo not drawn) | -0.414% (active) |
| CCOC(=O)C1C(C(=O)OCC)C2C(=O)C3C(C(=O)OCC)C(C(=O)OCC)C3C(=O)C12 (stereo not drawn) | 99.8% (inactive) |
| CCCCN(CCCC)C(=O)[C@H](CC)[C@@H]1CC[C@@H](C)[C@@H]([C@H](C)[C@@H](O)[C@@H](C)C(=O)[C@H](CC)C2O[C@]3(C=CC(=O)[C@]4(CC[C@@](C)([C@H]5CC[C@](O)(CC)[C@H](C)O5)O4)O3)[C@H](C)C[C@@H]2C)O1 (stereo partly drawn) | 16.2% (inactive) |
